This is a sample that favours compounds with a hit; in the whole collection about 7.5% have one here.
Luc counter – Kinase-Glo luciferase inhibition (counter-screen) | Potency, µM (top dose mostly 38.3 µM), for the others: top-dose activity change, negative = inhibition, actives largely listed as inhibitors | AID 1379 | Q27757 | Kinase-Glo luciferase, ATP luminescence, 8 min | hit rate 0.28% among 200,000; note: % is set by controls: 0 for no effect and ±100 for the full control effect; nearly all actives have a fitted effect of over 60% in size
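Luminescence was the read-out, taken after 8-minute incubation at ambient temperature. Luciferase turned over luciferin with 10 uM ATP in imidazole pH 7.2 buffer containing KCl, MgCl2, Tween 20 and BSA.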
NPC1 prom act – NPC1 promoter activation. Huh7 NPC1 promoter luciferase reporter, 24 h. hit rate 2.4% among 320,000. Potency, µM (series often up to 9.22 µM), without a hit: top-dose activation, actives largely listed as activators; note: % of control where 0% means no effect; nearly all actives have a fitted effect of over 60% in size
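Quantitative HTS used a cell-based reporter: Huh7 cells stably bearing the NPC1 promoter upstream of luciferase were treated with compounds for 24 h, and promoter activation was read as luminescence.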
ELG1 genotox – inducers of genotoxicity in HEK293T ELG1-luciferase cells; Potency, µM (titrated, usually from 46 µM), for the others: at the top dose activity change, positive = activation, hits mostly activators; AID 504466; hit rate 1.3% among 330,000; HEK293T ELG1-luciferase reporter, luminescence, 16 h; note: % of control where 0% means no effect; nearly all actives have a fitted effect of over 60% in size
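ELG1-luciferase HEK293T cells, 2,000/well; compound pinned in; 16 hr, 37 °C, 5% CO2; ONE-Glo, 30 min RT; luminescence on CCD imager.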
FLuc modulator – firefly luciferase modulation, counter-screen for miR-21 project; Potency, µM (series often up to 57.5 µM), for inactives: at the highest dose activity change, negative = inhibition, most hits filed as inhibitors; purified FLuc, Km substrates, luminescence inhibition; P08659; hit rate 6.9% among 360,000;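 note: plate controls were vehicle for no effect and reference inhibitor for full effect; nearly all actives have a fitted effect of over 55% in size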
Target sequence (P08659 whole entry, looked up): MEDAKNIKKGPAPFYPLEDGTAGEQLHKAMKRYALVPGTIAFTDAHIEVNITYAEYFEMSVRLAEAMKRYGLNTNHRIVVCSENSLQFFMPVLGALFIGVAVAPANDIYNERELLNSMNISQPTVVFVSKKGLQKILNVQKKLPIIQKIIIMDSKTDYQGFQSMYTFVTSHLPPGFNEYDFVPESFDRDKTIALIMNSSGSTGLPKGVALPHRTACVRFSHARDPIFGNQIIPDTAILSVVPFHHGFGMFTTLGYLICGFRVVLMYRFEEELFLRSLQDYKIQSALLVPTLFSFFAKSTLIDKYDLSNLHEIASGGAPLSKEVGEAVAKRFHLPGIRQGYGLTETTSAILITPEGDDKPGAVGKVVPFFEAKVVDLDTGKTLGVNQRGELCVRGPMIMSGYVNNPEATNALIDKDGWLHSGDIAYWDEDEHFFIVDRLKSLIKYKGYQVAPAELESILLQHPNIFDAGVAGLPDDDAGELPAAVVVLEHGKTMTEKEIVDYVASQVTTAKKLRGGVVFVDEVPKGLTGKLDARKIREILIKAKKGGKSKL
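Purified P. pyralis luciferase (10nM final) with 10uM D-luciferin and 10uM ATP (Km levels) in 50mM Tris acetate pH 7.5, 10mM Mg acetate, 0.01% Tween-20, 0.05% BSA; qHTS 6-point titration, ~60 µM downward; luminescence read.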
SMN2 splice enh – enhancers of SMN2 splice variant expression | HEK293 SMN2-luciferase splicing reporter, luminescence, 30-36 h | Potency, µM (titrated, usually from 46.1 µM), without a hit: at the highest dose activity change, positive = activation, usual class: activators | hit rate 2.8% among 210,000 | AID 1458; note: % of control where 0% means no effect; nearly all actives have a fitted effect of over 55% in size
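HEK293 cells carry an SMN2 […]–luciferase reporter in which exon 7 inclusion puts luciferase in frame. Cells were plated 10-12 h before compound addition, then incubated 30-36 h at 37C. ONE-Glo luminescence was read; sodium butyrate at 4.5 mM final served as control.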
Rab9 promoter act – activators of Rab9 promoter; hit rate 2.8% among 320,000; Potency, µM (top dose mostly 9.22 µM), for inactives: at the top dose activation, negative = inhibition, usual class: activators; Huh7 Rab9 promoter-luciferase reporter, luminescence, 24 h; note: % of control where 0% means no effect; nearly all actives have a fitted effect of over 60% in size
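Huh7 cells stably carrying a Rab9 promoter-luciferase reporter, 1500 cells per well in OP-MEM I with 10% FBS, treated with compound 24 hours at 37C. Luciferase activity read by luminescence after 10 minutes with Amplite reagent.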
Active calls of the source: *; u = inconclusive; x = no result given; [ ] = another dose, or the depositor's remark. Calls come from the whole dose curve; as a rule, active = well fitted curve in the direction sought with a large enough effect; inconclusive = small, poorly fitted or top-dose-only effect, or another doubt; inactive = no such curve, though single readings can be large; an effect the other way counts as inactive or inconclusive. Potency is the fitted concentration of half-maximal effect.

SMILES	Luc counter	NPC1 prom act	ELG1 genotox	FLuc modulator	SMN2 splice enh	Rab9 promoter act
Cc1cc(=O)oc2cc(OCC(=O)Nc3ccc(CN4CCOCC4)cc3)c(Cl)cc12	x	-2%	3%[9.26 µM]	0%	x	-2%
COc1ccc(CNc2ccc3c(c2)nc(C)n3C)cc1	-3%	2.5µM*	u	9.5µM*	11µM*	1.4µM*
CCOC(=O)Cc1ccc(NC(=O)c2ccc(C(C)(C)C)cc2)cc1	-2%	-17%	-16%	1.1µM*	-107%	-21%
O=c1c2c3c(sc2nc2n1CCCCC2)C(O)CCC3 (stereo not given)	-5%	u	u	u	x	2.8µM*
O=C(Nc1ccc(-c2nc3ccccc3s2)c(OC(=O)c2ccccc2)c1)c1ccccc1	0%	1.6µM*	u	u	2.8µM*	1.4µM*
CC(C)(C)c1ccc(C(=O)N2CCC(C(=O)NCC3CCCO3)CC2)cc1 (stereo not given)	0%	28%	8%	u	11µM*	u
O=C(c1nc2ccc([N+](=O)[O-])cc2[nH]c1=O)[C@@H](O)c1ccc2c(c1)OCO2	-1%[7.66 µM]	x	x	x	14%[9.22 µM]	x
COc1ccc(-n2nc(C(=O)NCC(=O)N3CCN(C)CC3)c3ccccc3c2=O)cc1OC	-4%	3%	1%	u	-5%	1%
COc1ccc(S(=O)(=O)N2CCC(C(=O)Oc3cccc(C)c3)CC2)cc1OC	x	-3%	3%	5%	x	4%
O[C@@H](c1ccccc1)C1CCN(CCc2ccccc2)CC1	2%	x	x	x	x	x
O=C(CSCc1ccc(Cl)cc1)Nc1ccc2c(c1)OCCO2	-8%	19%	13%	24µM*	-15%	10%
Cc1cc(NC(=O)C2CCN(C(=O)c3ccco3)CC2)ccc1Br	x	5%	u	-40%	x	-2%
O=C(Nc1ccccc1)c1ccc(C(=O)Nc2ccccc2)nc1	2%	u	u	-12%	7%	2µM*
C=CCN1C(=O)/C(=C2\SC(N3CCOCC3)=NC2=O)c2cc(Br)ccc21	-5%	-1%	-6%	-14%	11%	-3%
COc1cccc(N=Cc2c(O)c3ccccc3oc2=O)c1	x	0%	0%	1.9µM*	x	6%
CCN(CC)C(=O)/C=C/c1ccc(OC)c(S(=O)(=O)N2CCCCC2)c1	12%	-7%	6%	2%	-20%	-3%
C=CCn1c(C)cc(C2=NNC(=NCc3ccccc3)SC2)c1C	-2%	u	u	19µM*	13µM*	2.2µM*
Cc1ccc2[nH]c3c(N4CCN(Cc5ccccc5)CC4)ncnc3c2c1	-1%	0%	-23%	-22%	-49%	-9%
CC(C)CC(=O)Nc1ccc(C(=O)Cn2nc(C(=O)O)c3ccccc3c2=O)cc1	0%	-1%	1%	5%	-17%	1%
Cc1cccc(NC(=O)c2ccccc2OCC(=O)N2CCCC2)c1C	1%	-2%	4%	-10%	6%	-4%
C=CCN=C(NC#N)SCC(=O)c1cccc(OC)c1	12%	3.5µM*	6%	u	u	u
NC(=S)N/N=C/c1ccccc1OC(=O)c1cc2ccccc2oc1=O	x	0%	8%	21µM*	x	-19%
Cc1ccc(S(=O)(=O)Nc2cc(C)c(O)c(Sc3n[nH]c(C)n3)c2)cc1	x	-5%	-2%	-2%	x	0%
COc1cccc(C=NCCCN=Cc2cccc(OC)c2O)c1O	x	0%	-4%	-11%	x	-2%
CSc1nsc(SCC(=O)Nc2ccc3c(c2)OCCO3)n1	1%	10%	10µM*	21µM*	22µM*	17%
SMILES	Luc counter	NPC1 prom act	ELG1 genotox	FLuc modulator	SMN2 splice enh	Rab9 promoter act
Cc1cc(C)cc(NC(=O)c2ccc(CNc3c(N4CCOCC4)c(=O)c3=O)cc2)c1	0%	-2%	1%	-19%	-9%	5%
Cc1cc(C)cc(OCC(=O)Nc2ccc(N3CCCCC3)cc2)c1	x	-3%	1%	9%	x	-2%
Cc1ccc(C(=O)NC(=S)Nc2cccnc2Cl)cc1	x	2.5µM*	u	12µM*	x	2.8µM*
O=C(NNC(=O)c1ccccc1C(=O)O)c1ccc(-c2ccccc2)cc1	0%	-4%	2%	17µM*	3%	1%
COc1ccc(NC(=O)CSc2ccc3nc(-c4ccccc4)cn3n2)cc1OC	x	x	x	-18%	x	x
COC(=O)c1cc(-c2ccc(OC)cc2)nc2nc(SC)[nH]c(=O)c12	x	-5%	1%	5.4µM*	x	-1%
N=c1oc2ccc(Cl)cc2cc1C(=O)NC1CCCCCC1	x	0%	7%	u	x	4%
COc1ccc(/C(N)=N/OC(=O)/C=C/c2ccccc2)cc1	1%	-3%	5%	15µM*	24%	18%
CCOC(=O)c1ccc(NC(=O)/C(C#N)=C/c2ccc(OC)cc2)cc1	x	x	x	-1%	-3%	x
O=C(c1ccc(-c2ccc(Cl)cc2Cl)o1)N1CCOCC1	1%	3.2µM*	u	8.5µM*	22µM*	3.2µM*
Cc1cnc(C(=O)Nc2ccc(F)cc2)cn1	u	2.5µM*	u	24µM*	13µM*	u
O=c1c2ccccc2nc(-c2ccc(Cl)cc2)n1CCCCOc1ccc(F)cc1	x	x	x	0%	-2%	x
C/C(=N/NS(=O)(=O)c1ccc(C)cc1)c1cccc(NC(=O)c2cccc(Cl)c2)c1	-9%	-1%	-11%	17µM*	-13%	-5%
O=C(NC1CCCCCC1)c1ccc(OCC2CCCO2)cc1 (stereo not given)	-10%	u	u	12µM*	13µM*	2µM*
CCOC(=O)c1sc(Nc2nc3c(OC)cccc3s2)cc1C	2%	u	-1%	7.6µM*	-108%	u
CCOC(=O)CSc1nc2cc(C)ccc2cc1C#N	0%	0.71µM*	u	u	14µM*	1.3µM*
CCC(N=c1cc(-c2ccc(OC)c(OC)c2)oc2ccc(C)cc12)C(=O)O (stereo not given)	1%	-1%	4%	-11%	3%	-4%
CCNC(=S)NNC(=O)c1csc2c1CCC(C)C2 (stereo not given)	-2%	11%	-1%	-3%	-14%	9%
CC(=O)c1sc(N/N=C\c2ccc(N(C)C)cc2)nc1C	x	1.3µM*	4.6µM*	1.3µM*	x	2.5µM*
Cn1c(SCc2ccc(C(=O)Nc3nccs3)cc2)nnc1-c1ccccc1	-4%	18%	-2%	15µM*	-1%	10%
CNC(=O)/C=C/c1cccc(C(F)(F)F)c1	-1%	-1%	1%	3%	-6%	7%
O=C(Nc1ccc(C(=O)N2CCN(c3cccc(Cl)c3)CC2)cc1)c1nsc2ccccc12	x	x	x	4.3µM*	x	x
CCOC(=O)c1cccc(NC(=O)c2cc3ccccn3n2)c1	x	x	x	3µM*	x	x
O=C(O)CCC(=O)Nc1cccc(-c2csc(-c3ccccc3)n2)c1	2%	-13%	-2%	7.6µM*	-14%	-7%
O=C(Nc1ccc2oc(-c3cccnc3)nc2c1)c1ccc(Br)o1	-4%	6%	8%	-11%	-26%	-1%
CCOC(=O)CSc1nc2ccc(C)cc2cc1C#N	-4%	2.8µM*	2.3µM*	12µM*	16µM*	1.4µM*
CC(C)OC(=O)c1c(NC(=O)c2cccs2)sc2c1CCCC2	-7%	3%	-7%	-1%	-4%	5%
